Measured values published in PubChem BioAssay AID588719 (Southern Research Specialized Biocontainment Screening …, 2011).
The campaign covered roughly 1,500 compounds. About 920 (61%) were called active. The rule behind the calls is not given here. The set was probably picked from earlier hits. Some of the results follow. Entries with a potency or affinity are not part of this list.

Assay: Vero 76 cell cytotoxicity, dose response, cytotoxicity control for VEEV inhibitor project (AID 588719)
Settings: Vero 76 cells viability, cytotoxicity counter-screen; series mostly up to 25 µM

Structure (SMILES)	outcome
O=C(/C=C/c1cccc([N+](=O)[O-])c1)c1ccc2c(c1)OCCO2	inactive
CN1C/C(=C/c2ccsc2)C(=O)/C(=C/c2ccsc2)C1	inactive
O=C(CSC1CN(C(c2ccccc2)c2ccccc2)C1)N/N=C/c1ccc(Cl)cc1Cl	inactive
O=C(CC(=O)N/N=C/c1ccc(F)cc1)N/N=C/c1ccc(F)cc1	inactive
NC(=S)NN=C(c1ccc(F)cc1)C1CC1	inactive
CCCCCCCCCCCCCCCC(O)C(N)CO (configuration not stated)	inactive
CN1CCN(C(=O)CCN2C(=O)/C(=C\c3ccc(Cl)cc3Cl)SC2=S)CC1	inactive
O=C(N1CCOCC1)N1c2ccccc2Sc2ccccc21	inactive
NC(=O)c1nsc(C(=O)N(c2ccccc2F)C(C(=O)NCc2ccccc2)c2ccc(O)cc2)c1N (configuration not stated)	inactive
COC(=O)c1cc2c(N)c(C(=O)c3ccc(Cl)cc3)sc2nc1C(OC)OC	inactive
COc1cc2cc(C(=O)N3CC(COS(C)(=O)=O)c4ccc(O)cc43)[nH]c2c(OC)c1OC (configuration not stated)	inactive
COC(=O)c1ccc(/C=C2/SC(=S)N(CCC(=O)N3CCOCC3)C2=O)cc1	inactive
O=C(O)c1ccccc1Nc1ccc(OC(F)F)cc1	inactive
COc1cc2[nH]c3c(N4CCN(c5ccccn5)CC4)ncnc3c2cc1OC	inactive
Cc1cc(-c2ccccc2)nc(N2CCN(c3ccccn3)CC2)n1	inactive
Cc1nc2ccccc2nc(C)c1=NOCc1cccc(F)c1	inactive
Cc1ccc2oc(C(F)(F)C(F)F)cc(=O)c2c1	inactive
O=C(OCc1cn([C@@H]2C[C@H](c3ccc(Cl)cc3)N(C(=O)c3cccs3)C[C@H]2O)nn1)c1ccccc1	inactive
COCCNCC(=O)NC12CC3CC(CC(C3)C1)C2	inactive
CC(OCCN(C)C)C(=O)C12CC3CC(CC(C3)C1)C2 (configuration not stated)	inactive
Cc1ncc([N+](=O)[O-])n1CC(=O)NCCc1ccccc1	inactive
CC1N(C)c2cc(NC(=O)c3ccco3)c(P(=O)(Nc3ccc([N+](=O)[O-])cc3)N3CCOCC3)cc2C1(C)C (configuration not stated)	inactive
CCC(NC(=O)CCCc1ccccc1)c1ccccc1 (configuration not stated)	inactive

Structure (SMILES)	outcome
CCOc1ccc2nc3cc(NCc4ccc(OC)cc4)ccc3c(N)c2c1	inactive
Cc1ccc(NC(=O)C2CCCN2C(=O)OC(C)(C)C)cc1C (configuration not stated)	inactive
COc1ccccc1C=NN=C1c2ccccc2-c2ccccc21	inactive
COc1cccc(-c2ccc(NC(=O)C3CCCN(Cc4cnn(C)c4C)C3)cc2)c1 (configuration not stated)	inactive
COc1cccc(-c2ccc(NC(=O)C3CCCN(Cc4cnn(C)c4)C3)cc2)c1 (configuration not stated)	inactive
O=C1C2CCCN2C(c2ccc(F)cc2)N1c1ccc(Cl)cc1 (configuration not stated)	inactive
Cc1cc(NC(=O)c2ccc3nccnc3c2)ccc1Br	inactive
C[C@@H]1CCCCO[C@H](CN(C)C(=O)NC2CCCCC2)[C@@H](C)CN([C@H](C)CO)C(=O)c2cc(NC(=O)c3ccccc3)ccc2O1	inactive
COc1cccc(CNC(=O)c2cc3oc4ccccc4c3n2C)c1OC	inactive
CCC1(c2ccccc2)NC(=S)N(c2ccc(C)cc2)N1 (configuration not stated)	inactive
O=C(COC(=O)CCC(=O)c1ccc(F)cc1)NCc1ccccc1Cl	inactive
O=C(Nc1ccc(C(=O)OC[C@@H]2CCCN3CCCC[C@H]23)cc1)c1cccc(Br)c1	inactive
CCCCC(=O)NC(c1ccc(Cl)cc1Cl)c1ccc2cccnc2c1O (configuration not stated)	inactive
CCC(=O)OC1CCC2C3CCC4CC(=O)C=CC4(C)C3CCC12C (configuration not stated)	inactive
CNCCNC[C@H](Cc1cccc2ccccc12)NCCc1ccccc1	inactive
Cc1cccc2sc(N(CCCN(C)C)C(=O)c3ccco3)nc12	inactive
CCOC(=O)c1c(C)oc2ccc(OCc3cc(C(=O)OC)oc3C)cc12	inactive
C=C(C)COc1ccc(-c2nc(N)ncc2-c2ccc(Br)cc2)c(O)c1	inactive
C=CCC1(CCCCC)C(=O)NC(=S)NC1=O	inactive
Oc1c(C(Nc2nc3ccccc3s2)c2ccco2)ccc2cccnc12 (configuration not stated)	inactive
O=CC1=C(c2ccccc2)Oc2ccccc2O1	inactive
Cc1ccc(S(=O)(=O)c2ccsc2NC(=O)c2ccccc2)cc1	inactive
Cc1ccc(NC(=O)Nc2ccno2)cc1	inactive

Structure (SMILES)	outcome
Cc1cc(N/N=C/c2cccc([N+](=O)[O-])c2)nc(-n2nc(C)cc2C)n1	inactive
CC(C)(C)OC(=O)[C@H](Cc1ccccc1)NC(=O)c1nc[nH]c1C(=O)NC1CCN(C(=O)OC(C)(C)C)CC1	inactive
CC1(C)CC(=O)/C(=N/Nc2ccc(Cl)cc2)CO1	inactive
CN1CCN(c2ccc(NC(=O)c3cccc(OCc4ccccc4)c3)cc2)CC1	inactive
CCCCOc1ccc(C(=O)Nc2ccc(N3CCN(C)CC3)cc2)cc1	inactive
CCCn1cnc2c(SCc3ccccc3Cl)nc(N)nc21	inactive
O=C(NCCc1csc(-c2cccnc2)n1)c1ccccc1Br	inactive
CCN(CC)CCCNC(=O)c1oc2ccc(S(=O)(=O)N3CC(C)CC(C)C3)cc2c1C (configuration not stated)	inactive
Cc1ccccc1-c1n[nH]c(=S)n1/N=C/c1c(C)nn(-c2ccccc2)c1C	inactive
COc1ccccc1C1N(c2ccc(Cl)cc2)C(=O)C2CCCN21 (configuration not stated)	inactive
CNc1nc(Cl)nc2c1ncn2-c1ccccc1	inactive
Cc1cc(=O)[nH]c(N/N=C/c2ccc(OC(=O)c3cccnc3)cc2)n1	inactive
O=S1(=O)CCC(NC(=S)SCCOc2ccccc2)C1 (configuration not stated)	inactive
Nc1[nH]nc2nc(NCc3ccccc3)c3c(c12)CCN(Cc1ccccc1)C3	inactive
CCc1ccc(N2C(=O)NC(=O)/C(=C\C=C\c3ccco3)C2=O)cc1	inactive
Cc1ccc(N2C(=O)NC(=O)/C(=C\C=C\c3ccco3)C2=O)cc1	inactive
Nc1nc(CN2CCN(c3ccccn3)CC2)nc(Nc2ccc(Cl)cc2)n1	inactive
Cc1[nH]c(C)c(S(=O)(=O)N2CCN(c3cccc(C(F)(F)F)c3)CC2)c1C(=O)N1CCCCC1	inactive
COc1ccccc1OCC(=O)Nc1nc2c(s1)CCCC2	inactive
O=C1Nc2cc(C(=O)NCCCN3CCOCC3)ccc2S/C1=C/c1cccc(Cl)c1	inactive
O=C(NCCCN1CCOCC1)c1ccc(/C=C2\Oc3ccccc3N(Cc3ccccc3F)C2=O)cc1	inactive
